Data from PubChem BioAssay (EPA / NIEHS).
Active and inactive are the calls of the source. The calls were made as follows: active = hit-call score of the fitted dose curve at least 0.9, where 1 is the maximum; inactive = score below 0.9.

The compounds below were run on Interleukin 6 Receptor (IL6R), IL6R (gene 3570) (assay: LTEA_HepaRG_IL6R: Life Technologies and Expression Analysis (LTEA) Assay for Interleukin 6 Receptor (IL6R) using HepaRG (AID 2283510;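 as to AC50: TaqMan qRT-PCR signal normalized to ACTB GAPDH and POLR2A housekeeping genes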)). Conditions: mRNA level, 48 h; actives raise or lower the signal.
Protocol: LTEA_HepaRG is a cell based, multiplexed-readout assay that uses HepaRG, a human liver cell line, with measurements taken at 48 hours after chemical dosing on a 96-well plate.LTEA_HepaRG_IL6R is one of 102 assay component(s) measured in the LTEA HepaRG cell culture assay. It is a marker of Inflammation.Data from the assay component LTEA_HepaRG_IL6R was analyzed into 1 endpoint. This assay endpoint, LTEA_HepaRG_IL6R, was analyzed with bidirectional fitting relative to DMSO as the negative control and baseline of activity. Using a type of inducible reporter, measures of mRNA induction for gain or loss-of-signal activity can be used to understand regulation of transcription factor activity. To generalize the intended target to other relatable targets, this assay endpoint is annotated to the cytokine receptor intended target family, where the subfamily is JAK-STAT cytokine receptor.
A total of 1060 chemcials from the ToxCast library were tested in eight-point concentration-response experiments. Cell culture and cytotoxicity assays were conducted at Thermo Fisher Scientific's Custom Services facility (Madison, WI). A single lot of human HepaRG cells (Thermo Fisher Scientific, Frederick, MD) was used for the cell culture experiments. 96-well format collagen type I coated plates of human HepaRG cells were prepared using established methods. Briefly, cryopreserved HepaRG cells were thawed, plated at a density of approximately 100,000 cells/well in HepaRG Thaw, Plate, and General Purpose media (HPRG770, Thermo Fisher Scientific), and incubated for 48 hours. 0.5% DMSO was selected as vehicle control to balance the requisite need of DMSO in HepaRG cultures to maintain differentiation (for example, baseline metabolism, proportions of hepatocytes vs. cholangiocytes), while enabling further hepatic receptor pathway activation (for example, PXR and CAR) in response to chemical exposure. 48 hours after plating, the culture medium was replaced with HepaRG Serum-Free Incudtion Media. Cells were exposed to each test chemical in duplicate and maintained in CO2 incubators for another 48 hours. Chemical plates were thawed to room temperature and 200x concentrations of treatment groups were prepared. 8-point conentration-reponse curves were made with the highest exposure at 100 uM, followed by half-log dilutions, all in 0.5% DMSO. Each test plate contained variouse controls, induction positive controls (1mM phenobarbital), cytotoxicity positive controls ([…] aflatoxin B1), vehicle controls (0.5% DMSO), and total lysis controls (0.5% DMSO). Cell morphology images were taken using an Essen IncuCyte FLR automated microscope, with six 96-well plates imaged in about 24 minutes. Images were captured and exported and JPEG files. Spent culture media was transfered to black-well plates for the LDH assay, and remaining media was sorted at -80 C for later use. Cells were treated with RLT buffer and frozen until shipped for gene expression analysis. Total RNA was isolated from the cell suspension in 75 uL of Buffer RLT (Qiagen, Germantown, MD 20874) by Quintiles/Expression Analysis (Durham, NC) using a custom isolation procedure. Total RNA from each plate well was transferred to a preamplification plate. Fluidigm's 96.96 Dynamic ArrayTM (Fluidigm, Amsterdam, the Netherlands) technology was used for gene expression analyses by quantitative reverse transcription polymerase chain reaction (qRT-PCR, performed by Quintiles/Expression Analysis, Durham, NC)89. Standard TaqManTM Assays (Applied Biosystems/ThermoFisher Scientific, Foster City, CA) were used to assess the expression of 93 genes selected based on their selectivity and sensitivity to important hepatic receptors known to be modulated by environmental chemicals; importance in human hepatocyte functionality; and hepatotoxicity. […]
With `O=C(Oc1ccccc1)c1cccc(C(=O)Oc2ccccc2)c1` the outcome was “inactive”.
For `CC(C)c1cccc(C(C)C)c1NC(=O)NS(=O)(=O)c1cc(C(C)(C)O)co1`, the outcome was “inactive”.
In the case of `O=C1O[C@H]([C@H](O)CO)C(O)=C1O`, the outcome is reported as “inactive”.
With `CCCCCCC(C=O)=Cc1ccccc1` the outcome was “inactive”.
In the case of `CC(C)OC(=O)C(C)(C)Oc1ccc(C(=O)c2ccc(Cl)cc2)cc1`, the outcome is reported as “inactive”.
For `CC(C)c1cccc(C(C)C)c1`, the outcome was “inactive”.
`CCCCCCCCCC[N+](C)(C)[O-]` was tested, and the outcome was “inactive”.
In the case of `CCC(C)N(C)C(=O)c1cc2ccccc2c(-c2ccccc2Cl)n1` (stereo not given), the outcome is reported as “inactive”.
In the case of `CO[C@@H]1COCC[C@@H]1N[C@@H]1CC[C@@](C(=O)N2CCc3ncc(C(F)(F)F)cc3C2)(C(C)C)C1`, the outcome is reported as “inactive”.
For `CC(N)=O`, the outcome was “inactive”.
For `Oc1ccccc1O`, the outcome was “inactive”.
With `Cn1cnc2c1c(=O)[nH]c(=O)n2C` the outcome was “inactive”.
For `Cc1cn([C@H]2C=C[C@@H](CO)O2)c(=O)[nH]c1=O`, the outcome was “inactive”.
In the case of `CCCCCCC(CCCCCCCCCCC(=O)OCC(COC(C)=O)OC(C)=O)OC(C)=O` (stereo not given), the outcome is reported as “inactive”.
For `O=C(O)c1cccnc1`, the outcome was “inactive”.
With `COc1ccc(OC(F)(F)F)cc1CN[C@H]1CCCN[C@H]1c1ccccc1` the outcome was “inactive”.
For `NC(=Nc1ccccc1)Nc1ccccc1`, the outcome was “inactive”.
In the case of `NC=O`, the outcome is reported as “inactive”.
`CC(COCC(C)OC(=O)c1ccccc1)OC(=O)c1ccccc1` (stereo not given) was tested, and the outcome was “inactive”.
`O=C(O)c1[nH]n(-c2ccc(S(=O)(=O)O)cc2)c(=O)c1N=Nc1ccc(S(=O)(=O)O)cc1` was tested, and the outcome was “inactive”.
`CC(=O)OCC(COC(C)=O)OC(C)=O` was tested, and the outcome was “inactive”.
In the case of `O=[Si]=O`, the outcome is reported as “inactive”.
With `C=CCc1ccc(OC)c(OC)c1` the outcome was “inactive”.
In the case of `Oc1ccc(O)cc1`, the outcome is reported as “inactive”.
In the case of `COC(=O)CCC(=O)OC`, the outcome is reported as “inactive”.
`CC(=O)O[C@]1(C(C)=O)CC[C@H]2[C@@H]3C=C(Cl)C4=CC(=O)[C@@H]5C[C@@H]5[C@]4(C)[C@H]3CC[C@@]21C` was tested, and the outcome was “inactive”.
In the case of `Cc1c(C)c2c(c(C)c1O)CCC(C)(COc1ccc(CC3SC(=O)NC3=O)cc1)O2` (stereo not given), the AC50 is reported as 92.9 µM (active).
For `CCCCCCCC(=O)OC`, the outcome was “inactive”.
`CC1=C(C)S(=O)(=O)CCS1(=O)=O` was tested, and the outcome was “inactive”.
For `CCCCC(CC)COC(=O)CCCCCCCC(=O)OCC(CC)CCCC` (stereo not given), the outcome was “inactive”.
For `O=C1CCCCC1`, the outcome was “inactive”.
`O=C(O)CC(O)(CC(=O)O)C(=O)O` was tested, and the outcome was “inactive”.
`C#CC(O)C(CC)CCCC` (stereo not given) was tested, and the outcome was “inactive”.
For `CCCCCCCCCCCCCCCCO`, the AC50 was 50 µM (active).
For `Nc1nc(Cl)nc2c1ncn2[C@H]1C[C@H](O)[C@@H](CO)O1`, the AC50 was 0.603 µM (active).
With `C/C=C/C=C/C(=O)O` the outcome was “inactive”.
For `OCC(O)CO`, the outcome was “inactive”.
`CC(=O)CC(c1ccccc1)c1c(O)c2ccccc2oc1=O` (stereo not given) was tested, and the outcome was “inactive”.
With `O=C1NC(=O)C(c2ccccc2)(c2ccccc2)N1` the outcome was “inactive”.
With `Cc1ccc(-c2cc(C(F)(F)F)nn2-c2ccc(S(N)(=O)=O)cc2)cc1` the outcome was “inactive”.
